Records with an inconclusive call do not appear. Values without a mark were called inactive. Calls follow the shape of the dose curve; as a rule, active = well fitted curve in the direction sought with a large enough effect; inconclusive = small, poorly fitted or top-dose-only effect, or effect the other way, or another doubt; inactive = no such curve, though single readings can be large or run the other way.
Assay: qHTS Assay for Identification of Small Molecule Agonists for NFkB Signaling Pathway. (AID 624478);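 also: compounds tested together with TNF alpha at its EC50 of 10 pM; 0% is about no effect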
Settings: NFkB pathway reporter cell assay, agonist mode, cells co-stimulated with 10 pM TNF alpha; series mostly up to 46.1 µM; activation: at the top concentration
Protocol: The TNF alpha/NFkB signaling pathway was assayed in NFkB-bla cells (Invitrogen), a ME-180 cervical carcinoma line containing a stably integrated beta-lactamase reporter gene controlled by a NFkB response element. This reporter is induced by TNF alpha at 10 pM EC50 and inhibited by the proteosome inhibitor MG-132 at approximately 100 nM IC50. The assay was screened at the EC50 of TNF alpha activation to identify activators of TNF alpha/NFkB signaling
Cells were trypsinized, washed in assay medium (AM, OPTI MEM with 0.5% fetal bovine serum, 0.1 mM nonessential amino acids, 1 mM sodium pyruvate, 10mM HEPES pH 7.3, 100U/ml penicillin, and 100 ug/ml streptomycin) and plated at 1000 cells/5 uL/well into black clear-bottom 1536 well plates. After an overnight incubation at 37 C and 5% CO2, 23 nL of compound were delivered by a pin tool, 1 uL of TNF alpha (10 pM final concentration in AM) was added and plates were incubated at 37 C for 5 hrs. One uL of LiveBLAzerTM detector mix (Invitrogen) was added, the plates incubated at room temperature for 2 hrs, and fluorescence intensity at 460 and 530 nm emission was measured at 405 nm excitation by an Envision (Perkin Elmer).

Compound	activation
CC(C)(C)C(=O)Oc1ccc2c(c1)nc(NC(=O)c1cccc([N+](=O)[O-])c1)n2CCCO	3.29%
O=C1C(Cl)=C(NCCN2CCOCC2)C(=O)c2ncccc21	6.73%
CC(=O)N(C)C1(c2ccccc2)CCN(CCC[C@]2(c3ccc(Cl)c(Cl)c3)CCCN(C(=O)c3ccccc3)C2)CC1	-0.368%
CC(=O)Nc1ccc([C@H](C)C(=O)Nc2ncc(C(C)C)s2)cc1	-1.42%
CC(C)(C)c1cc(C(=O)O)c(NC(=O)Nc2ccc3[nH]ncc3c2)s1	-0.827%
CC(C)(C(=O)NCC(F)(F)C(F)(F)F)C(=O)N[C@@H]1C(=O)Nc2ccccc2-c2ccccc21	-0.471%
COc1cc(Nc2ncc(F)c(Nc3ccc4c(n3)NC(=O)C(C)(C)O4)n2)cc(OC)c1OC	-2.2%
O=c1cc(CN2CCOCC2)occ1OCCCCCSc1ccnc2cc(C(F)(F)F)ccc12	-1.09%
COc1cccc2c1CCCC2CCCN1CCN(C2CCCCC2)CC1 (centres undefined)	-0.0655%
O=C(N[C@@H](c1ccccc1)[C@@H]1CCCCN1)c1cccc(C(F)(F)F)c1Cl	1.8%
O=C(CCCCCCC(=O)Nc1ccccc1)NO	-1.11% [at 92.2 µM]
CO[C@H]1C[C@@H]2CC[C@@H](C)[C@@](O)(O2)C(=O)C(=O)N2CCCC[C@@H]2C(=O)O[C@H]([C@H](C)C[C@@H]2CC[C@H](OCCO)[C@H](OC)C2)CC(=O)[C@H](C)C=C(C)[C@@H](O)[C@@H](OC)C(=O)[C@H](C)C[C@H](C)C=CC=CC=C1C	1.46%
COc1ccc(C2CC(c3ccccc3)=NN2c2ccc(S(N)(=O)=O)cc2)cc1 (centres undefined)	-1.63%
OC[C@H]1O[C@@H](n2cnc3c2NC=NC[C@@H]3O)C[C@H]1O	-2.05%
O=C1Nc2ccc(Cl)cc2C(C#CC2CC2)(C(F)(F)F)O1 (centres undefined)	-0.36% [at 92.2 µM]
CO[C@@H](C(=O)N1Cc2[nH]nc(NC(=O)c3ccc(N4CCN(C)CC4)cc3)c2C1)c1ccccc1	-1.34%
CN(C)Cc1ccc(-c2nc3cccc4c3n2CCNC4=O)cc1	-2.11%
O=C(O)c1ccc(-c2cc3cccnc3c(-c3ccc4nonc4c3)n2)cc1	-2.76%
O=c1cc(N2CCOCC2)oc2c(-c3cccc4c3sc3ccccc34)cccc12	8.07%
CC(C)(C)COc1ccc(-n2cc(C(=O)O)cn2)cc1C#N	-0.573%

Compound	activation
CC(C)C(=O)Nc1ncc(-c2cc(C(F)F)nn2-c2c(Cl)cccc2Cl)s1	-1.13%
O=C(O)CCC1CCC(c2cc(F)ccc2F)(S(=O)(=O)c2ccc(Cl)cc2)CC1 (centres undefined)	-2.07%
CC(C)[C@H](CO)Nc1nc(Nc2ccc(C(=O)O)c(Cl)c2)c2ncn(C(C)C)c2n1	-1.42%
CCOc1ccc(Nc2nc(-c3c(C)nc4ccccn34)cs2)cc1	1.46%
CCOC(CN1C(=O)[C@](CC(=O)Nc2ccc(C)cc2)(NC(=O)Nc2ccc(C)cc2)c2ccccc21)OCC	-1.17%
Cc1ccc(F)c(NC(=O)Nc2ccc(-c3cccc4[nH]nc(N)c34)cc2)c1	5.34%
O=C(Nc1ccccc1-c1cn2c(CN3CCNCC3)csc2n1)c1cnc2ccccc2n1	-0.436%
COc1ncc(-c2ccc3nccc(-c4ccnnc4)c3c2)cc1NS(=O)(=O)c1ccc(F)cc1F	-0.841%
COc1cc2ncnc(-n3nc(-c4ccccn4)nc3N)c2cc1OC	-0.422%
COc1cc2ncnc(Nc3ccc(F)c(Cl)c3)c2cc1OCCCN1CCOCC1	-0.107%
COc1cc(N2CCC(N3CCN(C)CC3)CC2)ccc1Nc1ncc(Cl)c(Nc2ccccc2S(=O)(=O)C(C)C)n1	3.69%
Clc1ccc(-c2nc3sccn3c2C=NOCc2ccc(Cl)c(Cl)c2)cc1	1.81%
CO[C@H]1C=CC=C(C)C(=O)NC2=CC(=O)C(NCCN(C)C)=C(C[C@@H](C)C[C@H](OC)[C@@H](O)[C@@H](C)C=C(C)[C@@H]1OC(N)=O)C2=O	1.21%
CC1=C(/C=C/C(C)=C/C=C/C(C)=C/C(=O)Nc2ccc(O)cc2)C(C)(C)CCC1	2.58%
Cc1nc(N)sc1-c1ccnc(Nc2ccc(N3CCOCC3)cc2)n1	-1.15%
O=C(Nc1cc(Cl)cc2c1[nH]c1cnccc12)c1cccnc1	0.822%
CN1CCN(CCOc2cc(OC3CCOCC3)c3c(Nc4c(Cl)ccc5c4OCO5)ncnc3c2)CC1	-1.37%
CN(C)C1CCN(C(=O)c2ccc(NC(=O)Nc3nc(N4CCOCC4)nc(N4CCOCC4)n3)cc2)CC1	3.28%
CS(=O)c1ccc(-c2nc(-c3ccc(F)cc3)c(-c3ccncc3)[nH]2)cc1 (centres undefined)	-2.01%

From PubChem BioAssay (NCATS)
